Data as given in the antibiotic and cytotoxicity screens of Wong et al. (2023).
The campaign covered roughly 39,000 compounds. About 3,300 (8.5%) were called active. Only a selection was taken, and actives are over-represented in it overall.

These compounds were tested on HepG2 (assay: cytotoxicity call (relative viability < 0.9)). Settings: 10 µM.

Row | SMILES | cytotoxicity call
1 | C[C@@H]1CN([C@@H](C)CO)C(=O)c2cccc(NS(=O)(=O)c3cn(C)cn3)c2O[C@H]1CN(C)CC1CC1 | inactive
2 | O=C(C[C@@H]1CC[C@@H](NC(=O)Cc2ccccn2)[C@@H](CO)O1)NCCc1ccncc1 | inactive
3 | O=C(/C=C/c1cccc(-c2cn(CC(=O)N3CCC4(CC3)C(=O)NCN4c3ccccc3)nn2)c1)NO | inactive
4 | C[C@H]1CCCCO[C@@H](CN(C)C(=O)C2CCCCC2)[C@@H](C)CN([C@@H](C)CO)C(=O)c2cc(NC(=O)Nc3ccc(F)cc3)ccc2O1 | active
5 | O=C(C[C@@H]1CC=CCC[C@H](Cc2ccc(F)cc2)C(=O)OC[C@@H](Cc2c[nH]c3ccccc23)NC1=O)N[C@@H](CO)Cc1ccccc1 | inactive
6 | O=C(C[C@@H]1C[C@H]2c3cc(NC(=O)NC4CCCC4)ccc3O[C@H]2[C@@H](CO)O1)NCc1ccc2c(c1)OCO2 | inactive
7 | C[C@@H]1CN([C@@H](C)CO)C(=O)c2cc(NC(=O)Cc3ccccc3)ccc2O[C@@H](C)CCCCO[C@H]1CN(C)S(=O)(=O)c1cccs1 | inactive
8 | COCC(=O)N1C[C@@H](C)[C@@H](OC)CN(C)C(=O)c2cc(NC(=O)c3cc(C)on3)ccc2OC[C@@H]1C | inactive
9 | C[C@@H]1CCCCO[C@@H](CN(C)C(=O)C2CCCCC2)[C@H](C)CN([C@H](C)CO)C(=O)c2cc(NC(=O)c3ccncc3)ccc2O1 | inactive
10 | Cc1noc(C)c1S(=O)(=O)Nc1ccc2c(c1)C(=O)N([C@H](C)CO)C[C@H](C)[C@@H](CN(C)S(=O)(=O)c1cccs1)O2 | inactive
11 | C[C@@H]1CN([C@@H](C)CO)C(=O)c2cc(NC(=O)Nc3ccccc3)ccc2O[C@@H](C)CCCCO[C@H]1CN(C)C(=O)OC(C)(C)C | inactive
12 | C[C@H](CO)N1C[C@H](C)[C@H](CN(C)C(=O)Nc2cccc3ccccc23)Oc2ccc(NC(=O)C3CCCCC3)cc2C1=O | inactive
13 | C#CC1(O)CCC2C3CCC4=CC(=O)CCC4C3CCC21CC (centres undefined) | inactive
14 | C[C@H](CO)N1C[C@H](C)[C@@H](CN(C)C(=O)Nc2ccc(C(F)(F)F)cc2)Oc2ccc(NC(=O)Nc3cccc4ccccc34)cc2CC1=O | inactive
15 | COc1ccc(NC(=O)Nc2ccc3c(c2)C(=O)N([C@H](C)CO)C[C@@H](C)[C@H](CN(C)S(=O)(=O)c2ccc(Cl)cc2)OCCCC[C@@H](C)O3)cc1 | active
16 | NCC(=O)Nc1ccc(Br)cc1 | inactive
17 | C[C@H](CO)N1C[C@H](C)[C@H](CN(C)Cc2ccc(C(=O)Nc3ccccc3N)cc2)Oc2ccc(NC(=O)Cc3cn(C)c4ccccc34)cc2CC1=O | active
18 | O=C(N[C@H](c1ccc(F)cc1)c1ccc2ccccc2n1)C1CCN(CCOc2ccc(Cl)cc2)CC1 | inactive
19 | Cc1ccc(S(=O)(=O)N(C)C[C@@H]2Oc3ccc(NC(=O)CCCN(C)C)cc3CC(=O)N([C@H](C)CO)C[C@H]2C)cc1 | inactive
20 | C[C@@H]1CN([C@H](C)CO)C(=O)CCCn2cc(nn2)CO[C@@H]1CN(C)C(=O)c1ccc(N2CCN(C)CC2)cc1 | inactive

Row | SMILES | cytotoxicity call
21 | CC12C=CC(=O)C=C1CCC1C2C(=O)CC2(C)C1CCC2(O)C(=O)CO (centres undefined) | inactive
22 | c1ccc(CN(CC2=NCCN2)c2ccccc2)cc1 | inactive
23 | O=C(OOC(=O)c1ccccc1)c1ccccc1 | active
24 | COc1ccc(S(=O)(=O)N(C)C[C@H]2OCCCC[C@@H](C)Oc3ccc(NC(=O)c4ccccc4)cc3C(=O)N([C@@H](C)CO)C[C@H]2C)cc1 | inactive
25 | C[C@H]1CN([C@@H](C)CO)S(=O)(=O)c2ccc(C#Cc3ccccc3)cc2O[C@@H]1CN(C)S(C)(=O)=O | inactive
26 | C[C@@H]1CCCCO[C@H](CN(C)C(=O)Nc2ccc3c(c2)OCO3)[C@@H](C)CN([C@H](C)CO)C(=O)c2cc(NC(=O)c3ccccc3)ccc2O1 | inactive
27 | C[C@@H]1CN([C@@H](C)CO)C(=O)c2cc(NC(=O)Nc3ccc(C(F)(F)F)cc3)ccc2O[C@@H](C)CCCCO[C@@H]1CN(C)C(=O)NC1CCCCC1 | inactive
28 | CCC(C)n1ncn(-c2ccc(N3CCN(c4ccc(OCC5COC(Cn6cncn6)(c6ccc(Cl)cc6Cl)O5)cc4)CC3)cc2)c1=O.Cl.Cl (centres undefined) | active
29 | Cc1noc(C)c1S(=O)(=O)NC(C)C | inactive
30 | COc1cccc(NC(=O)C[C@H]2CC[C@H]3[C@@H](COc4ccc(NC(=O)C5CCOCC5)cc4C(=O)N3C)O2)c1 | inactive
31 | O=C(C[C@@H]1CC[C@H](NC(=O)CN2CCOCC2)[C@H](CO)O1)NCCc1ccccc1 | inactive
32 | C[C@@H]1CN([C@@H](C)CO)C(=O)c2cccc(NS(=O)(=O)c3ccc(F)cc3)c2O[C@@H]1CN(C)Cc1ccc(Oc2ccccc2)cc1 | active
33 | O=c1c(O)c(-c2ccc(O)c(O)c2)oc2c(O[C@@H]3O[C@H](CO)[C@H](O)[C@@H](O)[C@H]3O)c(O)cc(O)c12 | active
34 | C[C@@H]1CCCCO[C@H](CN(C)C(=O)Nc2ccc(F)cc2)[C@@H](C)CN([C@H](C)CO)C(=O)c2cc(NS(=O)(=O)c3cccs3)ccc2O1 | inactive
35 | COc1cccc(CN(C)C[C@@H]2OCc3ccccc3-c3c(n(C)c4ccccc34)C(=O)N([C@H](C)CO)C[C@H]2C)c1 | inactive
36 | C[C@H]1CN([C@@H](C)CO)S(=O)(=O)c2ccc(C#Cc3ccccc3F)cc2O[C@@H]1CN(C)C(=O)Cc1cccnc1 | inactive
37 | C[C@H]1CN([C@@H](C)CO)C(=O)c2cc(NS(C)(=O)=O)ccc2O[C@@H]1CN(C)C(=O)Nc1ccc(C(F)(F)F)cc1 | inactive
38 | C[C@@H](CO)N1C(=O)[C@@H]2[C@H]3C(=O)OCCC=C[C@H]3O[C@]23C=CCN(Cn2nnc4ccccc42)C(=O)[C@@H]13 | inactive
39 | C[C@@H]1CN([C@@H](C)CO)C(=O)c2cccc(NC(=O)Nc3ccc(C(F)(F)F)cc3)c2O[C@H]1CN(C)Cc1ccc2c(c1)OCO2 | inactive
40 | COc1ccc(S(=O)(=O)N2C[C@H](O)COC[C@@H]3O[C@H](CC(=O)NCCCN(C)C)CC[C@H]32)cc1 | inactive
